Assay [1] in a line: viability loss in pontine glioma line – cell-based, SU-DIPG-XVII, MIPE5.0, CellTiter-Glo, qHTS, dose response (AID 1347060).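 As to AC50: cells exposed to compound for 48 hours before viability readout.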 Conditions: CellTiter-Glo ATP luminescence. A general note: In ATP-based viability assays light output follows the ATP content of the culture.
The nature of assay [2]: JHH-DIPG-1 glioma cell viability, MIPE5.0 library, CellTiter-Glo luminescence, qHTS (AID 1347067).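 Also: cells exposed to compound for 48 hours before readout.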 To be noted: JHH-DIPG-1 glioma viability, CellTiter-Glo ATP luminescence.
The nature of assay [3]: growth inhibition of DIPG cells – cell-based, MIPE5.0 library, qHTS (AID 1347068; cut-off not given, nearly all actives have IC50 up to about 30 µM;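 as to IC50: cells exposed to compound for 48 hours before viability readout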). To be noted: SU-DIPG-XXV viability.
Assay [4] is described as follows: viability loss in pontine glioma line – cell-based, SU-DIPG-XIII, MIPE4.0, CellTiter-Glo, qHTS, dose response (AID 1347061; cut-off not given, nearly all actives have AC50 up to about 37 µM;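 also: cells exposed to compound for 48 hours before readout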). To be noted: CellTiter-Glo ATP luminescence.
Assay [5] can be described thus: viability loss in pontine glioma line – cell-based, JHH-DIPG-1, MIPE4.0, CellTiter-Glo, qHTS, dose response (AID 1347062; cut-off not given, nearly all actives have AC50 up to about 27 µM;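 as to AC50: cells exposed to compound for two days before readout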). Conditions: JHH-DIPG-1 viability, CellTiter-Glo ATP luminescence.
Assay [6] in a line: viability loss in pontine glioma line – cell-based, SU-DIPG-IV, MIPE4.0, CellTiter-Glo, qHTS, dose response (AID 1347063; cut-off not given, nearly all actives have AC50 up to about 30 µM;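 also: compound exposure lasted 48 hours before the viability readout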). Conditions: CellTiter-Glo ATP luminescence.
Assay [7] is described as follows: viability loss in pontine glioma line – cell-based, SU-DIPG-XIII, MIPE5.0, CellTiter-Glo, qHTS, dose response (AID 1347064; cut-off not given, nearly all actives have AC50 up to about 23 µM;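 as to AC50: cells exposed to compound for 48 hours before the viability read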). To be noted: CellTiter-Glo ATP luminescence.
A short description of assay [8]: viability loss in pontine glioma line – cell-based, SU-DIPG-XXV, MIPE5.0, CellTiter-Glo, qHTS, dose response (AID 1347065).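 Also: cells exposed to compound for 48 hours before ATP readout.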 To be noted: CellTiter-Glo ATP luminescence.
The nature of assay [9]: growth inhibition of DIPG cells – cell-based, MIPE4.0 library, CellTiter-Glo luminescence, qHTS (AID 1347066; cut-off not given, nearly all actives have AC50 up to about 30 µM;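 also: cells exposed to compound for 48 hours before readout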). Conditions: SU-DIPG-VI viability, CellTiter-Glo ATP luminescence.
Assay [10] is described as follows: viability loss with induced miR-34 in A549 – imaging, A549 dox-inducible miR-34, nuclei and caspase counts, primary screen (AID 1347080;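 active = compounds whose cell count with miR-34 switched on is under 0.7 times the count with it off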). Conditions: A549 miR-34 inducible, Hoechst nuclei count, 48 h.
A short description of assay [11]: MELAS cybrid and Rieske KO viability enhancers – cell-based, MELAS cybrids, Rieske KO mouse fibroblasts, CellTiter-Glo, primary screen (AID 1508586;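 active = mean z-score across replicates of 1.96 or higher in either the MELAS or the Rieske mutant cell line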;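 also: z relative to plate mean and SD of compound and empty wells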). Conditions: low glucose.
Assay [12] can be described thus: liver-stage malaria parasite load reduction – cell-based, known kinase inhibitor set, luminescence, hepatoma host viability (AID 624392; call rule not given here;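 also: infected cells incubated roughly two days before readout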). Conditions: Plasmodium liver stage in hepatoma cells, luciferase luminescence, concentration not given here; liver cell % of control: measured here: host liver cell viability; parasite % of control: stronger effect = lower value.
[13] abbreviates: stronger effect = lower value, cell number ratio, induced over uninduced.
The mark [14] stands for this setting: measured here: relative caspase fold change +Dox/-Dox.
[15] abbreviates: measured here: total cells with miR-34 induction, stronger effect = lower value.
Where [16] appears, read: measured here: total cells without miR-34 induction.
Setting [17] is: MELAS cybrid survival, CellTiter-Glo 48 h, stronger effect = higher value.
Setting [18] is: Rieske KO mouse fibroblast survival, CellTiter-Glo 72 h.

Where “and” joins values, the source holds several entries; their conditions need not be identical. Equal entries are not always repeated. Inconclusive results are not listed. Calls of active or inactive are those of the source. Unless noted, the limit is not given here; nearly all actives have AC50 up to about 26 µM.

As for `CC(C)NCCCn1c(Sc2cc(Cl)cc(Cl)c2)nc2c(N)ncnc21`, the result in assay [1], in assay [2] and in [3] was inactive.
As a reminder, the AC50 is the concentration at which the activity in the assay is half-maximal. With `C[C@@H](O)[C@@H](C)Oc1nc(Nc2ccc(S(=N)(=O)C3CC3)cc2)ncc1C(F)(F)F` (stereo not given in full), the AC50 in assay [1] was 20.9 µM (active). For the same molecule, the outcome in [3] was inactive.
Consider `Cc1nc2cccc(N)c2c(=O)n1C1CCC(=O)NC1=O` (stereo not given), for which the molecule was called inactive in assay [1], in [2] and in [3].
Regarding `CNC(=O)c1cc(Oc2ccc3nc(N[C@@H]4CCCC[C@H]4O)sc3c2)ccn1`, the call in assay [1] and in assay [3] was inactive.
For `CNc1ncc2cc(-c3cc(NC(=O)NCCC(C)(C)C)c(F)cc3C)c(C)nc2n1`, the result in assay [1] and in assay [3] was inactive.
As for `CN1C(=O)N(c2cc(Cl)cc(Cl)c2)C(=O)[C@]12CN(Cc1cc(C(=O)O)cs1)C[C@H]2c1ccc(C#N)cc1`, the molecule was classed as inactive in assay [1] and in assay [3].
Consider `O=C(/C=C/c1ccc(Cl)cc1)N1CCC2(CC1)CN(Cc1ccc(Cl)c(Cl)c1)C(=O)O2`, for which the AC50 in assay [1] is 18.6 µM (active). For the same molecule, the outcome in [3] was inactive.
In the case of `COC(=O)C1=C(C)NC(c2ncc(F)cc2F)=N[C@@H]1c1ccc(F)cc1Cl`, the molecule was classed as inactive in assay [1] and in [3].
As for `O=C(NO)C1(CS(=O)(=O)c2ccc(Oc3ccc(Cl)cc3)cc2)CCOCC1`, the molecule was classed as inactive in [1] and in assay [3]. In [2], the AC50 is 3.72 µM (active).
On to `C[C@@H]1CC(=O)Nc2cccc(-c3ccc4c(c3)c(-c3cnn(C)c3)nn4C)c2N1`, for which the result in [1] and in assay [3] was inactive.
Regarding `C[C@H]1C[C@@H](n2c(Nc3ccc(OC(F)(F)F)cc3)nc3cc(CCC(=O)O)ccc32)CC(C)(C)C1`, the AC50 in assay [1] was 23.5 µM (active). For the same molecule, the molecule was called inactive in assay [3].
Turning to `O=C(CCNC(=O)c1ccc(OC(F)(F)F)cc1)N[C@@H]1CCCc2ccccc21`, the AC50 in [1] was 20.9 µM (active); in [2], 8.33 µM (active). Besides, the molecule was called inactive in assay [3].
One may read the IC50 as the concentration needed to halve the response being measured. As to `N#Cc1cc2cc(CN3CCC(Nc4ncnc5sc(CC(F)(F)F)cc45)CC3)c(O)cc2n1Cc1cn[nH]c1`, in [1], the AC50 is 29.5 µM (active). Besides, the IC50 in assay [3] was 20.9 µM (active).
Consider `O=[N+]([O-])c1ccc(Nc2ccccc2-c2ccccc2)c2nonc12`, for which the molecule was classed as inactive in assay [4], in assay [5] and in assay [6]. The AC50 in [7] is 23.5 µM (active); in [8], 18.6 µM (active); in assay [9], 20.9 µM (active); in [2], 23.5 µM (active).
`Nc1ncnc2c1c(-c1cccc(OCc3ccccc3)c1)cn2C1CC(CN2CCCC2)C1` (stereo not given): the AC50 in assay [4] was 16.6 µM (active); in assay [5], 20.9 µM (active); in [6], 20.9 µM (active); in assay [7], 1.18 µM (active); in assay [8], 0.934 µM (active); in assay [9] it was 1.18 µM (active). Further, the half-maximal activity concentration (AC50) in assay [2] was 18.6 µM (active). Further, in assay [3], the IC50 is 4.68 µM (active). Besides, the fold change in assay [10] (setting [13]) was 1.06 (inactive); in [10] (setting [14]), 0.675. The figures for the cell count in assay [10] (setting [15]) and in assay [10] (setting [16]) were 1510 and 1430, respectively. Moreover, the z-score in assay [11] (setting [17]) is -0.449 (inactive); in assay [11] (setting [18]) it was 0.635.
On to `CO[C@H]1C(=O)[C@]2(C)[C@@H](OC)C[C@H]3OC[C@@]3(OC(C)=O)[C@H]2[C@H](OC(=O)c2ccccc2)[C@]2(O)C[C@H](OC(=O)[C@H](O)[C@@H](NC(=O)OC(C)(C)C)c3ccccc3)C(C)=C1C2(C)C`, for which the result in [4], in assay [5], in assay [6], in assay [7], in [9] and in [2] was inactive. Further, the AC50 in assay [8] is 0.00186 µM (active).
`COc1ccc(Cc2ccc(NC(N)=O)cc2)cc1-c1cccc(Cl)c1`: the result in [4], in [5], in assay [6], in assay [7], in assay [8] and in assay [9] was inactive. Moreover, in assay [2], the outcome was inactive.
For `CCN(c1cc(-c2ccc(CN3CCOCC3)cc2)cc(C(=O)NCc2c(C)cc(C)[nH]c2=O)c1C)C1CCOCC1`, the result in assay [1] and in [3] was inactive. Further, the fold change in [10] (setting [13]) is 0.946 (inactive); in assay [10] (setting [14]), 0.487. Also, the cell count in [10] (setting [15]) came to 7910; in assay [10] (setting [16]) it was 8360. In addition, the z-score was -0.348 (inactive) in assay [11] (setting [17]) and -0.95 in assay [11] (setting [18]).
Take `CN(C)C1CCN(C(=O)c2ccc(NC(=O)Nc3nc(N4CCOCC4)nc(N4CCOCC4)n3)cc2)CC1`: the AC50 is 0.833 µM (active) in assay [4]; 0.166 µM (active) in [5]; 0.0469 µM (active) in assay [6]; 0.525 µM (active) in assay [7]; 0.295 µM (active) in [8]; 0.264 µM (active) in assay [9]. Moreover, the AC50 in [2] is 0.525 µM (active). Besides, the IC50 in assay [3] was 0.934 µM (active).
On to `C[C@@H]1C(=O)O[C@H]2CC34[C@H]5C[C@@H](C(C)(C)C)C36[C@@H](OC(=O)[C@@H]6O)O[C@@]4(C(=O)O5)[C@]21O` (stereo not given in full), for which the molecule was called inactive in assay [4], in [5], in assay [6], in [7], in assay [8] and in assay [9]. Also, the result in assay [2] was inactive.
For `Cc1cn([C@@H]2C[C@@H](O)[C@H](CO)O2)c(=O)[nH]c1=O`, the outcome in [4], in [5], in assay [6], in assay [7], in [8] and in assay [9] was inactive. Moreover, the result in [2] and in [3] was inactive.
Regarding `O=C(CO)N1CCC(c2[nH]nc(-c3ccc(Cl)cc3)c2-c2ccncn2)CC1`, the liver cell % of control in [12] was 88.6% and 86.6% and 97.2%. In assay [12], the parasite % of control is 11.9% (inactive) and 26% (inactive) and 30.9% (inactive). For the same molecule, the call in assay [4], in [5], in assay [6], in assay [7], in assay [8] and in [9] was inactive. Besides, the outcome in [3] was inactive.

(Values after PubChem BioAssay.)
